Results reported in ChEMBL document CHEMBL4513216, “Probing the Open Global Health Chemical Diversity Library for Multistage-Active Starting Points for Next-Generation Antimalarials” (ACS Infect Dis, 2020).
Hit rate of the full screen: of about 69,000 compounds, about 8,600 (12%) showed an effect of 50% or more. Many of the other results were omitted from the sample, so strong results are more common in it than they were.

What follows are compounds tested on Plasmodium berghei (assay: Screen against P. berghei liver stage (PbLuc), transformed with Luciferase, at 10uM). Details: tested at 10 uM.
Format: functional, HepG2

Compound | INHIBITION [%]
COCc1n[nH]c2c1CN(Cc1cccs1)C2 | 64.5
CC(NC1(CNC(=O)CC(C)(C)C)CCOCC1)c1ccccc1 (configuration not stated) | -6.75
CN(C)C1CCN(C(=O)c2cc3c(s2)CCN3C(=O)C2CC2)CC1 | 49.1
Cn1ccnc1CN(CCCO)CC(F)(F)F | 54.8
N#Cc1cc2c(nc1O)CCCCC2 | 23.4
Cc1ccn2c(F)c(C(=O)N3CCC4(CCC(=O)N(C)C4)CC3)nc2c1 | 20.5
Cc1nccc(-c2cccc(-c3ccn(CC4CCNC4)n3)c2)n1 (configuration not stated) | 47.2
Cc1ccc(OCCSC2=NCCN2)cc1 | 32.5
Cc1nn(C)c(N(C)C)c1CNCc1ccnc(N2CCCC2)c1 | -44.3
CCCN1CCN(C(=O)c2cc3ccccc3cn2)[C@H]2CS(=O)(=O)C[C@H]21 | 43.9
O=C(NC1CC1)[C@H]1C[C@@H]2CCN(Cc3ccc4c(c3)OCO4)C[C@@H]2O1 | 61.1
COc1cccc(C(=O)NC(c2ccccn2)C2CCC(CN)CC2)c1 (configuration not stated) | 41.2
Cc1nn(CCC(=O)N(C)Cc2c(Cl)cnn2C)cc1Br | 18.3
Cc1cn2c(n1)CCC(NC(=O)c1nc(C)ncc1Cl)C2 (configuration not stated) | 30.3
O=C1N(c2cccnc2)CCC12CCCN(Cc1ccoc1)C2 (configuration not stated) | -29.3
c1cnn(C2CN(c3nc(-c4ccncc4)nc4c3CCC4)C2)c1 | 53.6
CCOCC1CN(C(=O)c2ccoc2C)Cc2cnn(C)c21 (configuration not stated) | 23.3
CCN(CC1CCOC1)C(=O)c1cc(Cl)c2c(c1)OCO2 (configuration not stated) | 56.6
Brc1ccc(CNCc2nnc3n2CCCCC3)s1 | 21.8
c1ccc2c(c1)CC(n1ccnc1-c1cc3n(n1)CCCNC3)CO2 (configuration not stated) | 18.5
CCc1ncc2c(n1)CN(Cc1nnc(C(C)C)o1)CC2 | 30.3
CC(=O)N1CCCC2(CCN(Cc3ccc(Cl)c(F)c3)C2)C1 (configuration not stated) | 13.7

Compound | INHIBITION [%]
CSc1ccc(CN(CCO)Cc2nccn2C)cc1 | 43.9
Cc1cccc(CO[C@@H]2CC[C@H]3[C@H]2OCCN3Cc2nccs2)n1 | -44.2
Cc1cc(C)c2c(N3CCN(CCN4CCOCC4)CC3)ncnc2n1 | 40.3
CC(C)C(C(=O)N1CCC(N(C)c2cccnn2)CC1)n1cncn1 (configuration not stated) | 36.9
O=C1CCC2(CCOC2)CN1Cc1nncn1CCc1ccccc1 (configuration not stated) | 10.1
O=C(NCC1CN(c2ncccn2)Cc2nccn2C1)c1cccnc1 (configuration not stated) | -86.4
COCCN1CCC(CN(CC2CCCO2)C(=O)Cc2cccs2)CC1 (configuration not stated) | 4.35
COc1cc(CNc2cc(-c3ccoc3C)nn2CCO)ccc1F | 38.3
OCCNc1cc(-c2nccnc2N2CCCC2)c2cc[nH]c2n1 | 37.7
CC(C)NC(=O)[C@@H]1CN(C)C[C@]12COc1ccc(F)cc1C2=O | 12.515
Cc1ccc(-c2nc(CN3CCCC(Cn4cncn4)C3)cs2)o1 (configuration not stated) | -7.35
O=C(c1n[nH]cc1Cl)N1CCOCC1 | 39.1
Cc1cccc(CN2C(=O)CCC23CCN(Cc2cccn2C)CC3)n1 | 24.9
CN1CCN(Cc2cn3c(n2)CN(Cc2ccc(F)cc2)CC3)CC1 | -17.7
Cc1nc(-c2cnn(C)c2)nc2c1CN(C(=O)c1ccc[nH]1)CC2 | 57.1
Cc1nccn1-c1ccc(C(C)NCc2cc[nH]n2)cc1 (configuration not stated) | 50.8
O=C(c1ccncc1)N1CCOC2(COCCN(c3cccnc3)C2)C1 (configuration not stated) | 31.4
CC(C)[C@@H]1CN(C(=O)c2ccsc2)C[C@H]1C(=O)O | 30.9
CN1C(=O)c2ccc(NC(=O)CSc3ccc4c(c3)CCC4)cc2C1=O | 11.5
CCN1CCN(C2CCN(C(C(N)=O)c3ccc(F)cc3)CC2)C1=O (configuration not stated) | 16.6
OC(CN1CCN(CCOCC(F)(F)F)CC1)c1ccccc1 (configuration not stated) | 56.9
Cc1ccc(C)c(C(=O)Nc2ccc(OC3CCN(C)CC3)cc2)c1 | 55.8

Compound | INHIBITION [%]
CN1CCN(c2nccc(-c3cncnc3C3CCCCC3)n2)CC1 | 23.4
Fc1ccc(-c2nc(CNC3CCc4ncnn4C3)cs2)cc1 (configuration not stated) | 48.8
Cc1noc([C@H]2C[C@@H]3CCN(C(=O)C4CCOCC4)C[C@H]3O2)n1 | 41.5
CCc1nc(CN2CCCN(C(=O)CC(C)OC)CC2)cs1 (configuration not stated) | 43.3
O=C(C1CCOCC1)N1CCc2onc(COc3cccnc3)c2C1 | 46.2
CCOCCCNC(=O)Nc1ccc(F)c(C(N)=O)c1 | 7.67
Cc1nn(CC(O)CN2CCc3ccccc3C2)c(=O)c(C#N)c1C (configuration not stated) | -1.75
O=C1CCC[C@]2(CN(S(=O)(=O)N3CCCCC3)C[C@H]2c2cccnc2)N1 | 17.4
CCCOc1ccc(C(=O)Oc2cc(=O)n3cccc(C)c3n2)cc1 | 0.207
CC1=NN(c2ccc(C(=O)OCCNC(=O)c3ccncc3)cc2)CC1 | -17.8
COc1ccccc1COCC(O)CN1CC(n2cccn2)C1 (configuration not stated) | 19.85
CCn1nc2c(cc1=O)CN(c1nc3ccccc3s1)CC2 | 37.7
COCCCN(Cc1cc(O)nc2ccccc12)C(=O)NC(C)C | 33
O=C(NC1CC1)c1cc(NC(=O)N2CCCC(O)C2)ccc1Cl (configuration not stated) | 28.5
CSCC(=O)N1C[C@@H](C)[C@](O)(C(C)C)C1 | 5.23
Cc1noc(C2CCCN(C(=O)c3cc(Cl)ccc3F)C2)n1 (configuration not stated) | -49.5
Cc1nc(C)n(CC2CCCN(CC(=O)Nc3cccnc3)C2)n1 (configuration not stated) | 57.2
CCCn1c(N2CCCCC2)nc2c(C)nn(C)c2c1=O | 35.9
Cc1nc2n(n1)CC(NCc1csc(-c3ccsc3)n1)CC2 (configuration not stated) | 22.55
COc1ccc(C[C@H]2CN(Cc3ccoc3)CC[C@@H]2OC)cc1 | 58.3
CCN1CCN(C(=O)c2scnc2C)CC1 | 26.4
COc1ccc(C(=O)N2CCCS2(=O)=O)cc1 | -11.4

Compound | INHIBITION [%]
CC(C)c1nsc(N2CCC(OCCN3CCOCC3)CC2)n1 | 54.6
c1cncc(-c2noc(CN3CCCC3Cn3cccn3)n2)c1 (configuration not stated) | -9.37
Cc1ccc(OCc2occc2C(=O)N2C[C@@H]3C(CN(C)C)[C@@H]3C2)cc1 (some centres not stated) | 32.2
Cc1ncncc1C(=O)N1CCCN(Cc2nccn2C(C)C)CC1 | -49.5
CS(=O)(=O)N1CCCC12CCCN(C(=O)c1ccc3c(c1)OCO3)C2 (configuration not stated) | -1.15
O=C(OCc1ccccc1)N1CC[C@H]2CC(CO)O[C@@H]2C1 (some centres not stated) | 78.3
COCCC(=O)N1CCCC(CCC(=O)Nc2ccc(Cl)cc2)C1 (configuration not stated) | 57.2
CCc1nc2c(c(NC3CC3)n1)CCN(C(=O)Cc1nonc1C)CC2 | 19.5
Cc1cc(C)n(C2CN(CC(O)c3ccc(C(F)(F)F)cc3)C2)n1 (configuration not stated) | -24.2
CN(C)C(=O)CO[C@H]1CN(Cc2cccc(C#N)c2)[C@@H]2COC[C@H]12 | 7.31
COc1cc(CN(CCCN(C)C)Cc2ccccn2)cc2c1OCO2 | 18.9
CCCC(NC(=O)c1cc(C)ccc1C)c1nnn[nH]1 (configuration not stated) | 16.6
CNC(=O)NC1CC2(CCNCC2)c2ccc(C)cc21 (configuration not stated) | 63
COCCC(=O)N1C[C@H](C(C)C)[C@@H](N(C)C)C1 | 19.4
CCN(CC)Cc1cnc2n1CCN(Cc1c(C)noc1C)CC2 | 27.5
Cc1ccc(NC2CCN(C(=O)c3cncnc3C)CC2)nn1 | -17.22
COc1ccccc1OCCCN1C(=O)CCNC1=O | -88.2
Cc1nn(C)c(Cl)c1C1CCCN1C(=O)c1ccoc1C (configuration not stated) | -29.1
CCN1CC[C@@]2(C(=O)N(C)C)CCN(C(=O)Cc3ccccc3)CC[C@@H]12 | 11.2
COc1ncccc1CN1C[C@@H]2COC[C@]2(COCC(=O)N(C)C)C1 | -3.52
CCCOc1cc(C)ccc1NC(=O)N(C)C | 24.2
COCCN1CCC2(CCN(Cc3cccs3)CC2)C1=O | -3.12

Compound | INHIBITION [%]
COc1ccc(C[C@H]2CN(c3nnc(C)s3)CC[C@@H]2OC)cc1 | -3.83
CC(Cn1ccnc1)NC(=O)NCCN1CCCCCC1=O (configuration not stated) | 5.29
CNC(=O)[C@H]1CO[C@H]2CCN(Cc3ccc4ccccc4n3)C[C@H]2C1 | 50
Cc1cnn(CC(C)NCc2ccc(C#N)cc2)c1 (configuration not stated) | 32.8
Cc1cc(CN2CC[C@H]3[C@H]2CCN3S(C)(=O)=O)oc1C | 16.1
CC(C)c1cc(C(=O)N2CCC3(CC2)c2ccccc2[C@@H](N)[C@@H]3O)cs1 | 41.1
COc1cc(N2CC[C@@H](OC)[C@@H]2Cc2ccccc2)ncn1 | -30
CSCC[C@H](NC(C)=O)C(=O)N(C)Cc1ccc(-n2cccn2)cc1 | 54.4
CC(=O)NCC(=O)NCC1Cn2nnc(-c3cccc(F)c3)c2CO1 (configuration not stated) | 27.6
CCNc1nc2cn(-c3cccc(OC)c3)c(=O)c-2c[nH]1 | -76.4
CC(c1nccs1)N(C)S(=O)(=O)NCc1ccccc1 (configuration not stated) | -1.6
COC(=O)c1cccc(S(=O)(=O)NC(=O)COC2CCCC2)c1 | 15.5
COc1ccccc1NC(=O)C1(c2ccccc2)CCOCC1 | 6.26
OC1(CNCc2noc(Cc3ccccc3)n2)CCCNC1 (configuration not stated) | 26
CC(Nc1cccc2c1OCCO2)C(=O)Nc1ccc(Cl)cc1 (configuration not stated) | -10.3
CCOc1cncc(N2CCN(c3ccccc3O)CC2)n1 | 39.7
CC(C)n1ncc2c1NC(=O)CC21C(=O)Nc2c(Cl)ccc(Cl)c21 (configuration not stated) | 73.6
Nc1nc(C(=O)NCC2CCC3(CCNCC3)CO2)cs1 (configuration not stated) | 55.6
O=C(c1ccccc1)N1CCCN(C(=O)c2ncncc2Cl)CC1 | 74
